± gives the standard deviation.

This experiment relates to MILI (PIWIL2) piRISC loaded with piRNA #1 (26 nt). Nature of the experiment: pre-steady-state target cleavage rate (min^-1); guide: piRNA #1 5'p-UGAGGUAGUAGGUUGUAUAGUAUCCA; MIWI and MILI are mouse PIWI proteins and EfPiwi is from a freshwater sponge; tags in brackets are library labels; higher = faster piRNA-guided slicing of the target. The note with it: auxiliary factor: 500 nM mouse GTSF1. In a few lines: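 The method was Cleave-'n-Seq, in which uncleaved targets from a transcribed, DNA-blocked target RNA library were sequenced after exposure to active affinity-purified piRISC carrying one synthetic guide, with or without GTSF1 partner protein. Reactions contained 0.1 nM library, 1 nM piRISC and, where present, 500 nM GTSF1 in HEPES–potassium acetate buffer at 33 °C for 0–8 or 0–960 min. Reads were normalised to depth and to weakly complementary targets, three trials were pooled, and k3 was capped at 0.0001 min^-1. The pre-steady-state cleavage rate came from a burst-and-steady-state fit.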
As for GGAGACCUAUGAUAACAACUUACUACCUCA, the “pre-steady-state target cleavage rate” value was 0.00545 ± 0.0023.

Consider GGAGACCUUACUAUUCAACCUACUACGUCA, for which the “pre-steady-state target cleavage rate” value is 0.0709 ± 0.0096.

With GGAGACCUAUGAUAACAACCUAAUACCUCA, the “pre-steady-state target cleavage rate” value amounted to 0.00414 ± 0.0023. The figure for GGAGACCUAUGAUAACAACCUACUACCUUA is 0.00415 ± 0.003; for GGAGACCAUUCUAAACAACCUACUACCUCA it is 0.0936 ± 0.012; for GGAGACCUAUGAUAUCAUCCUACUACCUCA it is 0.00256 ± 0.0016. Turning to GGAGUGGAUACUAUACAUCCUACUACCACA, the “pre-steady-state target cleavage rate” value was found to be 0.108 ± 0.014.

As for GGAGACCUAUGAUAUCAACCUACAACCUCA, the “pre-steady-state target cleavage rate” value came to 0.00288 ± 0.0026.

As to GGAGACCUAUGAUAUGUUGCUACUCCUCA, the “pre-steady-state target cleavage rate” value is less than 0.0001.

GGAGACCUUACUAUUCUACCUACUACCUCA: the “pre-steady-state target cleavage rate” value was 0.124 ± 0.0096. For GGAGACCUAACUAAAGAACCUACUACCUCA, the “pre-steady-state target cleavage rate” value is 0.0693 ± 0.013. Turning to GGAGACCUAUGUAUAGCAACCUACUACCUCA, the “pre-steady-state target cleavage rate” value turned out to be 0.0101 ± 0.003. With GGAGACCUUACUAUACUUCCUACUACCUCA, the “pre-steady-state target cleavage rate” value was determined as 0.127 ± 0.011.

Take GGAGACCUAUGAAUACAACCUACUCACCUCA: the “pre-steady-state target cleavage rate” value came out at 0.004 ± 0.0026. As to GGAGACCUAUGAUAUGAACGUACAACCUCA, the “pre-steady-state target cleavage rate” value was less than 0.0001. Consider GGAGACCUAUGAUAUCAACUUACUACCUCA, for which the “pre-steady-state target cleavage rate” value turned out to be 0.00319 ± 0.0027. The figure for GGAGACCUAUGUUUACAACCUACUACCACA is 0.0147 ± 0.0041; for GGAGACCUAUGUAUGCAACCUACUACCUCA it is 0.0637 ± 0.0095; for GGAGACCUAUGUAUUCAACCUACUACGUCA it is 0.00786 ± 0.0022. The figure for GGAGACCUUUCUAUAGAACCUACUACCUCA is 0.0818 ± 0.011; for GGAGUGGAUUGAAUACAACCUACUACCUCA it is 0.0713 ± 0.0073; for GGAGACCUAUGAUAACAAGCUAGUACCUCA it is 0.00508 ± 0.0032.

GGAGACCUAUGUAUACAACCUACUUCCUCA: the “pre-steady-state target cleavage rate” value was 0.0381 ± 0.0071.

As to GGAGACCUAACUAAACAACGUACUACCUCA, the “pre-steady-state target cleavage rate” value stood at 0.00971 ± 0.005. With GGAGACCUAUCUAUACAACCUUCUUCCUCA, the “pre-steady-state target cleavage rate” value amounted to 0.00365 ± 0.0029. The figure for GGAGACCUAACUAUUCAACCUACUUCCUCA is 0.0529 ± 0.018.

Take GGAGACCUUACUAUACACCUACUACCUCA: the “pre-steady-state target cleavage rate” value is 0.00774 ± 0.0034. For the sequence GGAGUGGAUACUAUACAACCAACUACGUCA, the “pre-steady-state target cleavage rate” value was found to be 0.00435 ± 0.0018. For GGAGACGAUACUAUACAACCUACUACUCUCA, the “pre-steady-state target cleavage rate” value was 0.244 ± 0.019. The figure for GGAGACCUAAGUAUACAACCUACAACCUCA is 0.0483 ± 0.0084; for GGAGACCUAUGAAUUCAACCUACUACCUCA it is 0.00274 ± 0.0019. On to GGAGACCAUAGUAUACAAGCUACUACCUCA, for which the “pre-steady-state target cleavage rate” value came out at 0.16 ± 0.015.

On to GGAGACCUAUCUAUACAACGUACAACCUCA, for which the “pre-steady-state target cleavage rate” value amounted to 0.0149 ± 0.0048.

With GGAGACCUAUCUAUACAACGUACUACCUGA, the “pre-steady-state target cleavage rate” value stood at 0.00689 ± 0.0021. As for GGAGACCUAACUAUACUACCUACUACCUGA, the “pre-steady-state target cleavage rate” value is 0.0917 ± 0.025. GGAGACCUUACUAUACAACCUAGAACCUCA: the “pre-steady-state target cleavage rate” value was 0.00842 ± 0.0033. The figure for GGAGACCUAUGAUAUGUUCCUACUACGUGA is less than 0.0001; for GGAGACCUAACUAUUGUACCUACUACCUCA it is 0.00477 ± 0.0036; for GGAGACCUAUGAAUACAAGCAACUACCUCA it is 0.00265 ± 0.0026. With GGAGAGGAUACUAUACAACCAACUACGUCA, the “pre-steady-state target cleavage rate” value came to 0.00609 ± 0.0018.

Source of the values: the supplement of paper PMC10338343.
